Only a selection was taken, and hits are over-represented in it overall.
TTR transcr act: TTR transcription activation, primary screen; activation, % at 16.7 µM; actives 1.3% (n = 92,000); SH-SY5Y TTR promoter Gaussia luciferase, luminescence; 100% = recombinant luciferase protein wells;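 active = activation above the mean of all tested compounds plus 3 SD, cut at about 9.5% in these data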;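 also: cells exposed to compounds for one day before reading; 0% = median of all test compound wells on the plate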
TTR inh HuH7: decreases TTR transcription in HuH7 cells in activator counter-screen. actives 4% (n = 1,100). inhibition, % at 16.7 µM. HuH7 TTR promoter-Gaussia luciferase reporter, luminescence. shares compounds with TTR transcr act;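 active = average inhibition above the solvent-only control wells' mean plus 3 SD, cut at about 15% in these data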;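 also: 0% = cells with DMSO only and 100% = cells with inhibitor control FD; inhibitors lower well luminescence so higher value means more inhibition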
TTR act confirm: confirmation of human transthyretin transcription activators | shares compounds with TTR transcr act | 1,100 tested, under 10 active | AID 1117280 | activation, % at 16.7 µM | SHSY5Y TTR promoter Gaussia luciferase, luminescence; 100% = purified Lucia enzyme wells, no cells;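 active = mean activation above a set limit taken from the earlier primary screen, cut at about 11% in these data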;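 also: 0% = DMSO-treated cells and 100% = recombinant Lucia luciferase without cells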
The depositor's hits bear a star.

SMILES | TTR transcr act | others
CC(C)(C)OC(=O)NCCc1nnc(SCc2ccccc2)o1 | -2.4
O=C(Nc1nnc(C2CC2)s1)c1ccc(S(=O)(=O)c2ccccc2)cc1 | 16.0* | TTR inh HuH7=6.8;TTR act confirm=-1.4
Cn1c(N)c(C(=O)CSc2nnc(C3CC3)n2-c2ccccc2)c(=O)n(C)c1=O | -0.6
COc1cc(/C=N/NC(=O)COc2c(C)cc([N+](=O)[O-])cc2C)ccc1OC(=O)c1ccccc1Br | 15.0* | TTR inh HuH7=14.2;TTR act confirm=-2.1
Cc1ccc(S(=O)(=O)N(C)C[C@@H]2Oc3ccc(NS(=O)(=O)c4ccccc4)cc3CC(=O)N([C@@H](C)CO)C[C@H]2C)cc1 | -3.4
COCCCNC(=O)c1cccs1 | 16.1* | TTR inh HuH7=-8.5;TTR act confirm=1.2
O=C(c1cccs1)C1CCN(c2ncnc3sccc23)CC1 | -3.8
Cc1[nH]c(=O)[nH]c(=O)c1/C=N/NC(=O)[C@H](CC(C)C)NC(=O)OC(C)(C)C | -0.7
CN(Cc1ccccc1)C(=O)Cn1cccc1C(=O)c1ccccc1 | -1.2
Cc1ccccc1CN1CCCCC(NC(=O)c2cc(-c3ccccc3)no2)C1=O (centres undefined) | 3.6
O=C1CCC[C@H]2C[C@H](NCc3cccnc3)CC[C@]23CCCN13 | 1.9
CCCC[C@H]1COCCS(=O)(=O)N1Cc1cccc([N+](=O)[O-])c1 | 4.5
CCOC(=O)[C@@H]1CSCCS(=O)(=O)N1Cc1ccc(C(F)(F)F)cc1 | -1.1
Cc1oc(=O)c(NC(=O)c2ccccc2)cc1C(C)O (centres undefined) | 5.5
CC(C)C(=O)Nc1nnc(-c2ccccc2)o1 | -1.1
CCC(C)[C@H](NC(=O)OC(C)(C)C)C(=O)N[C@@H](Cc1ccccc1)C(=O)OC (some centres undefined) | 2.3
Cc1nn(CC(=O)N(CC(C)C)C2CCS(=O)(=O)C2)c(C)c1[N+](=O)[O-] (centres undefined) | 13.3* | TTR inh HuH7=-14.5;TTR act confirm=-1.1
O=C1C[C@H](c2ccc3ccccc3c2)N=C2N1/C(=C\c1ccccc1)[C@@H](c1ccccc1C(F)(F)F)N2Cc1ccc2c(c1)OCO2 | -0.5
O=C(CCCC1=NS(=O)(=O)c2ccccc2N1)N1CCN(c2ccc([N+](=O)[O-])cc2)CC1 | 9.7* | TTR inh HuH7=-12.6;TTR act confirm=-0.6
CCOC(=O)c1c(C)nc(-c2ccccc2)nc1NC(=O)CC | -3.3
COc1cc2oc(=O)cc(CN3CCN(C(C)=O)CC3)c2cc1Cl | 0.8
CNC(=O)[C@@H]1CC=C[C@@H]2CCN(c3ccccc3)C(=O)[C@@H]21 | -1.1
COc1ccc(C(=O)N2CCC(=O)N(C(CO)Cc3ccccc3)CC2)cc1 (centres undefined) | 13.4* | TTR inh HuH7=-10.5;TTR act confirm=-0.2
O=C(CN1CCOCC1)Nc1ccc(N2CCN(c3ccccc3)CC2)c(F)c1 | 2.1
O=C(Nc1ccccc1)OCCN1CCCC12CCC(c1ccccc1)CC2 (centres undefined) | 0.3
SMILES | TTR transcr act | others
Cc1cc(C)c(OCC(=O)Nc2ccccc2N2CCOCC2)c(C)c1 | -2.2
c1ccc(-n2ncc3c(NCCN4CCCCC4)ncnc32)cc1 | 0.0
COc1cc(OC)c(NC(=O)c2cccc(F)c2)cc1Cl | -1.9
Cc1ccccc1CCN(CC(=O)NCc1ccc(F)cc1)C(=O)c1csnn1 | -0.1
Oc1[nH]c2ccccc2c1N=NC(=S)NCCc1ccccc1 | 7.4
CC(=O)c1ccc(NC(=O)NC2CCCCN(Cc3ccc(Cl)cc3)C2=O)cc1 (centres undefined) | -1.9
COc1ccc(CCNC(=O)c2cnn(-c3ccccc3)c2N)cc1OC | 0.5
O=C(NC(=S)NC1CCSC1=O)c1cccs1 (centres undefined) | 4.1
CCCCCCCCN1C(=O)[C@@H](CC(=O)NCCCCc2ccccc2)C[C@@]2(C(=O)OC)C1=C[C@H](COCc1ccccc1)O[C@@H]2C | 1.0
O=C(Nc1ccc(N2C(=O)CC(c3ccccc3)C2=O)c(Cl)c1)c1ccccn1 (centres undefined) | 37.5* | TTR inh HuH7=-4.4;TTR act confirm=0.7
C[C@@H]1CN([C@@H](C)CO)C(=O)c2cccc(NS(C)(=O)=O)c2O[C@H]1CN(C)Cc1ccc(Oc2ccccc2)cc1 | 18.5* | TTR inh HuH7=4.7;TTR act confirm=-0.4
COc1ccc(Cl)cc1NC(=O)c1[nH]nc(OC)c1[N+](=O)[O-] | -2.3
CCOC(=O)N1CCN(C(=O)C[C@H]2C[C@@]3(C(=O)OC)C(=C[C@H](C4CCCC4)O[C@@H]3C)N(Cc3ccc(Cl)cc3Cl)C2=O)CC1 | 1.5
O=C(CN1C(=O)C2CC=CCC2C1=O)N1CCN(c2ccc([N+](=O)[O-])cc2)CC1 (centres undefined) | -0.7
Cc1ccc(SCC(=O)NCCc2ccc(F)cc2)cc1 | 0.8
CCOC(=O)Cc1csc(NC(=O)COc2ccc3c(c2)CCC3)n1 | 13.6* | TTR inh HuH7=-24.4;TTR act confirm=-0.4
CCOCCn1c(CN2CCN(c3ccccc3)CC2)nc2c1c(=O)n(C)c(=O)n2C | 1.8
COc1cccc(NC(=O)NC2CCCCN(Cc3ccc(C)cc3)C2=O)c1 (centres undefined) | -1.7
O=C(OCC#CCSc1nnc(-c2cccc3ccccc23)o1)c1ccc(F)cc1F | -1.1
N#Cc1cccc(NC(=O)OC2CC3CC2[C@H]2CCCCN2C3)c1 (some centres undefined) | -0.8
O=C(NCCCc1ccccc1)O[C@@H]1CC[C@@]23CCCN2C(=O)CCC[C@H]3C1 | -0.8
NC(=O)c1nsc(C(=O)N(CC(=O)NC2CCCC2)c2ccc(F)c(Cl)c2)c1N | 16.6* | TTR inh HuH7=-26.0;TTR act confirm=-0.2
COc1ccc(NC(=O)C(CCCCNC(=O)OC(C)(C)C)NC2(C(=O)NCCc3c[nH]c4ccccc34)CCCCC2)cc1 (centres undefined) | -0.1
